Screening results (PubChem BioAssay)
Nrf2 activator = qHTS of Nrf2 Activators. AREc32 ARE-luciferase reporter (MCF7-derived line), luminescence, 24 h. Potency, µM (titrated, usually from 46.1 µM), without a hit: at the highest dose activation, hits mostly activators. 0.31% of 410,000 active. AID 624171, 2012; also: potency is read from the fitted curve at half-maximal effect; % of control where 0% means no effect; nearly all actives have a fitted effect of over 65% in size
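Nrf2 activation is followed as ARE-luciferase induction in the AREc32 line after one day of compound treatment; luminescence is read with Steady-Glo.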
A549 tox = Nrf2 qHTS screen for inhibitors: counterscreen for cytotoxicity. Potency, µM (top dose mostly 46 µM), inactives show top-dose activity change, negative = cytotoxicity, actives largely listed as inhibitors. 0.16% of 390,000 active. A549 ARE-Fluc cells, CellTiter-Fluor viability, 18-24 h. AID 504648, 2011; also: potency is read from the fitted curve at half-maximal effect; % is scaled to controls: 0 for no effect and ±100 for the full control effect
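A549 ARE-Fluc cells in 5% FBS OPTI-MEM, 5000 cells/well, rested 2 h then exposed to compounds in concentration-response for 18-24 h at 37 °C. Viability by CellTiter-Fluor fluorescence (Ex 405/Em 525) after 30 min; luciferase luminescence (BugLite, 15 min, RT) read afterwards.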
p53 reactivator = qHTS assay for re-activators of p53 using a Luc reporter. H1299 p53-A138V BP100-luciferase reporter, luminescence, 24 h. Potency, µM (highest dose often 92.2 µM), without a hit: at the highest dose activity change, positive = activation, hits mostly activators. 0.063% of 320,000 active. AID 504706, 2011; also: potency is read from the fitted curve at half-maximal effect; % of control where 0% means no effect; nearly all actives have a fitted effect of over 45% in size
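p53-null H1299 cells stably carrying temperature-sensitive p53-A138V and a BP100-luciferase reporter were pinned with compounds (4-point, 1:5 series) and held 24 hrs at 37 deg C. Luminescence was read 10 min after detection reagent.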
BRCA1 expr up = qHTS Assay to Identify Small Molecule Activators of BRCA1 Expression; AID 624202, 2012; MCF7-BRCA1-FFLuc reporter, luminescence, 48 h; response scale: scaled: vehicle 0%, 10 µM genistein 100%; Potency, µM (highest dose often 46.1 µM), inactives show at the top dose activation, most hits filed as activators; 1.1% of 380,000 active; also: potency is read from the fitted curve at half-maximal effect; nearly all actives have a fitted effect of over 80% in size
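Quantitative HTS in MCF7 cells stably reporting BRCA1 expression via firefly luciferase. Compound treatment lasts 48 h at 37 °C in phenol-red free MEM. Activation is expressed relative to genistein at 10 microM and DMSO.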
Nrf2 inh = Nrf2 qHTS screen for inhibitors. A549 ARE-Fluc reporter, luciferase luminescence, 18-24 h. Potency, µM (doses to about 46 µM), inactives show top-dose activity change, negative = inhibition, actives largely listed as inhibitors. 2.1% of 360,000 active. AID 504444, 2011; also: potency is read from the fitted curve at half-maximal effect; % is scaled to controls: 0 for no effect and ±100 for the full control effect; nearly all actives have a fitted effect of over 60% in size
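Quantitative HTS in A549 cells stably bearing an antioxidant response element-firefly luciferase construct. Inhibition of Nrf2-driven transcription was scored by luminescence after 18-24 h of compound exposure at 37 °C.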
IL-2 act = qHTS of IL-2 Activators. IL-2 activation reporter assay, cell-based qHTS; stimulated with anti-CD3/CD4/CD28 beads; in transgenic mouse T cells. activation, % (series mostly up to about 46 µM). 0.065% of 360,000 active; in the data active = activation above about 50%; inconclusive = mostly about 30% to 49%; also: 0% is about no effect
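Unstimulated transgenic mouse T cells, 750 per well, received compound and, after 60 minutes, anti-CD3/anti-CD4 bead plus anti-CD28 stimulation. EGFP and DsRed were quantified after 18 hours.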
Numbers without * were called inactive; ? = inconclusive; . = no result given; [ ] = another dose, or the depositor's remark. This is a sample that favours compounds with a hit; in the whole collection about 3.2% have one here. Unless noted, calls follow the shape of the dose curve; as a rule, active = well fitted curve in the direction sought with a large enough effect; inconclusive = small, poorly fitted or top-dose-only effect, or another doubt; inactive = no such curve, though single readings can be large; an effect the other way counts as inactive or inconclusive.

SMILES	Nrf2 activator	A549 tox	p53 reactivator	BRCA1 expr up	Nrf2 inh	IL-2 act
CCOC(=O)c1c(-c2ccccc2)oc2ccc(NS(=O)(=O)c3cc(C)c(C)cc3C)cc12	-0.6%	0.6%	.	.	-52.0%	.
COc1ccc(NS(=O)(=O)c2ccc(N3CCCCC3)c(N)c2)cc1	6.0%	-8.5%	12.1%	0.9%	6.51µM*	-0.9
CCOC(=O)c1c(C)oc2nc(C)nc(NCCc3ccc(OCC)cc3)c12	0.5%	-3.3%	.	.	23.1µM*	.
CCOC(=O)Nc1ccc2c(CN3C(=O)NC(CC)(CC)C3=O)cc(=O)oc2c1	0.0%	-1.0%	2.6%	0.0%	14.8%	1.3
Cc1ccc(-c2cn3nc(N4CCCC(C(=O)NCc5ccc(F)cc5)C4)sc3n2)cc1 (configuration not stated)	4.0%	-13.8%	.	.	?	.
Cc1ccc(NC(=O)Cc2ccc(-n3c(C)nc4cccnc43)cc2)c(Cl)c1	-0.5%	-11.2%	.	.	20.6µM*	.
COc1ccc(Br)cc1CNC(=O)Cc1cccs1	5.0%	-0.3%	6.6%	53.5%	2.3%	-7.4
O=C(Cn1cnc2c(oc3nc4c(cc32)CCCC4)c1=O)Nc1ccccc1	-0.6%	-2.2%	0.6%	15.5%	-0.4%	0.8
Cc1c(Cl)cccc1NC(=O)N1CCCN(c2nc(-c3ccccc3)ns2)CC1	1.9%	-2.0%	-3.6%	-60.7%	20.6µM*	-0.3
COc1ccc(/C(C)=N/Nc2nc(C)cc(-c3ccccc3)n2)cc1	2.5%	-14.5%	.	-43.9%	14.6µM*	-1.1
C=CCN(c1ccccc1)S(=O)(=O)c1cccc(C(=O)N2CCCC2)c1	0.2%	-1.8%	-5.0%	-10.9%	8.2%	-0.5
Cc1cccn2cc(-c3ccc(F)cc3)nc12	2.1%	2.8%	.	99.6%	?	-0.3
COc1cccc(CCNC(=O)c2cnc3sc(N4CCCCCC4)nn3c2=O)c1	4.4%	-3.9%	.	.	?	.
COc1ccc(NC(=O)c2c(C)oc3ccc(O)c(CN4CCN(Cc5ccccc5)CC4)c23)cc1	17.3%	-1.3%	.	.	0.0%	.
COc1ccc2c(Cl)c(C(=O)NCCc3ccc(S(N)(=O)=O)cc3)sc2c1	0.7%	4.0%	.	-5.6%	-3.1%	0.0
Cn1c2cc(C(=O)O)sc2c2cnn(Cc3ccccc3F)c(=O)c21	.	-0.4%	.	.	?	.
CC(=O)N1CCCc2cc(S(=O)(=O)N(C)CC(=O)Nc3ccc(C(C)C)cc3)ccc21	1.1%	-1.6%	.	.	.	.
CCOc1ccccc1N1CCN(C(=O)c2cc(-c3cc(OC)ccc3OC)nc3ccccc23)CC1	2.7%	-7.2%	-10.6%	-47.5%	20.6µM*	-3.7
O=C(NCC1OCCc2ccccc21)c1ccc(NC(=O)c2ccccc2Cl)cc1 (configuration not stated)	-0.2%	2.0%	-1.8%	-30.6%	20.6µM*	-5.7
Cn1c(NC(=O)CCC2CCCCC2)cc(=O)n(C)c1=O	7.3%	0.3%	?	2.24µM*	?	-1.2
COc1cc(/C=C/c2cc(OC(C)=O)c3ccccc3n2)c(OC(C)=O)c([N+](=O)[O-])c1	3.4%	14.6µM*	1.7%	3.3%[1.84 µM]	?	-2.0
Cc1cc(-c2nnc(SCC(=O)Nc3ccc(C(F)(F)F)cc3)n2C)no1	0.6%	-14.3%	3.5%	17.1%	23.1µM*	0.8
Cc1cccc2c1-c1sc(C(=O)NCCc3ccc(Cl)cc3)cc1CO2	3.0%	-11.5%	.	.	23.1µM*	.
COc1ccc(NC(=O)C(=O)NCCc2csc(-c3ccc(Cl)cc3)n2)cc1	-0.8%	1.4%	.	0.0%	.	.
COc1cc(/C=C/C(=O)Nc2ccc(OC)c(S(=O)(=O)N3CCOCC3)c2)ccc1OC(F)F	0.1%	-25.9%	-1.2%	-64.2%	18.4µM*	-6.3
SMILES	Nrf2 activator	A549 tox	p53 reactivator	BRCA1 expr up	Nrf2 inh	IL-2 act
O=C(CSc1nc(-c2ccc(Cl)cc2)cs1)Nc1cccc([N+](=O)[O-])c1	18.8%	-20.7%	?	15.7%	16.4µM*	1.3
COc1ccc(-c2ccc3ncnc(NCc4nc(C)cs4)c3c2)cc1OC	.	3.8%	.	.	?	.
O=C(Nc1ccc(N2CCN(C(=O)c3cccs3)CC2)cc1)c1cccc(F)c1	-0.6%	7.0%	1.0%	-0.7%	?	-0.6
C/C(=N\NC(=O)c1cccs1)c1c(O)cc(C)oc1=O	2.9%	3.0%	2.9%	3.55µM*	?	-3.7
O=[N+]([O-])c1ccc(-c2nc(=S)c3c(o2)CCCC3)cc1	0.8%	-0.4%	11.3%	29.9%	22.8%	-2.1
CCCC(=O)NC1CCCc2c1cnn2-c1ccc(C)c(C)c1 (configuration not stated)	4.3%	0.1%	-4.4%	72.3%	-29.4%	0.0
CC(=O)n1nc(-c2ccc(C)cc2)nc1NCc1ccc(F)cc1	2.2%	5.1%	?	3.16µM*	16.4%	0.3
O=c1cc(-c2cccc(Br)c2)oc2cccc(O)c12	2µM*	-1.3%	9.4%	-59.7%	22.7%	0.1
N#Cc1ccccc1NC(=O)CSc1nc(-c2ccccc2)cc(C(F)(F)F)c1C#N	0.4%	0.0%	.	.	-14.8%	.
Cc1oc2ncn(C)c(=O)c2c1C(=O)N1CCN(c2cccc(C(F)(F)F)c2)CC1	0.2%	1.4%	.	0.0%	23.8%	.
Cn1c(-c2ccc(CN3CCCCC3)o2)nc2ccccc21	0.4%	11.4%	11.4%	3.16µM*	?	0.3
Cc1cc2c(s1)c1cnn(Cc3ccc(S(C)(=O)=O)cc3)c(=O)c1n2C	.	-13.6%	.	.	20.6µM*	.
Cc1cc(=O)oc2cc(NC(=O)c3cc4ccccc4o3)ccc12	.	.	28.4%	.	.	.
CC(=O)c1c(C)[nH]c(C(=O)CSc2nnc(C3CCCCC3)n2N)c1C	0.0%	-9.4%	-4.2%	-45.4%	20.6µM*	1.4
CCOc1ccccc1NC(=O)CSc1ccc(-c2sc(C)nc2C)nn1	5.9%	3.2%	-2.6%	-35.5%	20.6µM*	-0.5
Oc1ccc(/C=N/Nc2nc(-c3ccc(Cl)cc3)cc(C(F)(F)F)n2)cc1	-2.9%	?	-4.1%	-82.7%	16.4µM*	-4.3
CCN(c1cccc(C)c1)c1ncnc2nc[nH]c12	-1.9%	-1.6%	-15.0%	30.1%	-20.1%	-1.7
Cc1ccc(S(=O)(=O)N(C)C)cc1NC(=O)c1cc(C(C)(C)C)nn1Cc1ccccc1	2.3%	4.8%	-1.1%	-56.6%	10.3µM*	1.1
CC(C)NC(=O)C1(C)CN(S(C)(=O)=O)CC(=O)N1C1CCCCCC1 (configuration not stated)	.	.	.	.	.	-0.3
